Experimental data from PubChem BioAssay (NCI).
The panel holds about 83,000 compounds, 20% with a hit somewhere; the sample as a whole holds those more often.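 Method: cells in 96-well plates; compound added at one concentration; 48 h incubation; percent growth measured; values under 10 scored active.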 A number with no mark means an inactive call. Activity calls are given as the source filed them.

test system: DU-145 prostate; assay: NCI-60 one-dose screen, 48 h (100 = growth as untreated, 0 = no growth, -100 = all killed); settings: 10 µM unless noted

Row | SMILES | growth
1 | CC(=O)CCC(=O)OCc1cc(=O)c(O)co1 | 102%
2 | O=C(c1nc2ccccc2[nH]1)C1C(c2ccc(Cl)cc2)C2CC3CCCC[C@H]3N2[C@@]12C(=O)Nc1cc(Cl)ccc12 (some centres undefined) | 62.1%
3 | COc1cccc(-c2nc3occn3c2-c2ccnc(NCCNS(=O)(=O)c3cccc4ccccc34)n2)c1 | 107%
4 | COc1cc(-c2n/c(=C\c3c(O)[nH]c4ccc(Cl)cc34)cc3c2=Nc2ccccc2-3)ccc1F | -36.4% (active)
5 | NNC(=O)c1ccc(-n2nc(-c3ccccc3)c3ccccc32)cc1 | 79.7%
6 | O=C1Nc2cc(-c3cccc(O)c3)ccc2/C1=C/c1ccc[nH]1 | 33.8%
7 | COc1cccc(/C=N/NC(=O)c2cnn3c2NC(c2ccccc2)C3)c1Oc1ccccc1 (centres undefined) | 89.8%
8 | S=c1cc(S)c2cc(Br)ccc2[nH]1 | 105%
9 | O=C(NCCc1ccccc1)Nc1ccc2cc3ccc(NC(=O)NCCc4ccccc4)cc3nc2c1 | 29.2%
10 | CCN(CC)CCCC(C)Nc1cc(O)cc2cccnc12 (centres undefined) | 113%
11 | CCOC(=O)C1=C(C)NC(SCc2cc(=O)oc3ccc(F)cc23)=N[C@@H]1c1cccc2ccccc12 | 98.5%
12 | COc1ccc(C(=O)c2cc(OC)c(OC)c(OC)c2)cc1O | 9.94% (active)
13 | CCCOC(=O)N[C@H]1CCc2c(Cl)c(OC)c(OC)c(OC)c2-c2ccc(SC)c(=O)cc21 | 3.02% (active)
14 | Cc1ccc(/C=N/NC(=O)CSc2nc3ccccc3c(=O)n2Cc2ccc(S(N)(=O)=O)cc2)cc1 | 105%
